Screening results: PubChem, several laboratories
hDAT+cocaine = human DAT dopamine uptake with cocaine, either direction; Q01959; LLC-PK1 hDAT cells, [14C]-dopamine uptake with cocaine IC80; actives deviate in either direction; B-score at 10 µM; actives 1.3% (n = 110,000); AID 449768;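 active = Z score or B-score, a plate-position-corrected score, falls beyond the plate's 99.7% confidence bounds, in either direction; inactive = both scores lie inside the 99.7% bounds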
EphB4 antag = antagonists of human EphB4-ephrin-B2 interaction; P54760; EphB4 LBD / TNYL-RAW-Alexa532 peptide, fluorescence polarization; inhibition, % at 7 µM; actives 0.15% (n = 97,000); AID 720;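 active = inhibition above the screen-wide mean inhibition plus 3 SD, cut at about 15% in these data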
Target sequence (P54760 whole entry, looked up, the tested form may be a part): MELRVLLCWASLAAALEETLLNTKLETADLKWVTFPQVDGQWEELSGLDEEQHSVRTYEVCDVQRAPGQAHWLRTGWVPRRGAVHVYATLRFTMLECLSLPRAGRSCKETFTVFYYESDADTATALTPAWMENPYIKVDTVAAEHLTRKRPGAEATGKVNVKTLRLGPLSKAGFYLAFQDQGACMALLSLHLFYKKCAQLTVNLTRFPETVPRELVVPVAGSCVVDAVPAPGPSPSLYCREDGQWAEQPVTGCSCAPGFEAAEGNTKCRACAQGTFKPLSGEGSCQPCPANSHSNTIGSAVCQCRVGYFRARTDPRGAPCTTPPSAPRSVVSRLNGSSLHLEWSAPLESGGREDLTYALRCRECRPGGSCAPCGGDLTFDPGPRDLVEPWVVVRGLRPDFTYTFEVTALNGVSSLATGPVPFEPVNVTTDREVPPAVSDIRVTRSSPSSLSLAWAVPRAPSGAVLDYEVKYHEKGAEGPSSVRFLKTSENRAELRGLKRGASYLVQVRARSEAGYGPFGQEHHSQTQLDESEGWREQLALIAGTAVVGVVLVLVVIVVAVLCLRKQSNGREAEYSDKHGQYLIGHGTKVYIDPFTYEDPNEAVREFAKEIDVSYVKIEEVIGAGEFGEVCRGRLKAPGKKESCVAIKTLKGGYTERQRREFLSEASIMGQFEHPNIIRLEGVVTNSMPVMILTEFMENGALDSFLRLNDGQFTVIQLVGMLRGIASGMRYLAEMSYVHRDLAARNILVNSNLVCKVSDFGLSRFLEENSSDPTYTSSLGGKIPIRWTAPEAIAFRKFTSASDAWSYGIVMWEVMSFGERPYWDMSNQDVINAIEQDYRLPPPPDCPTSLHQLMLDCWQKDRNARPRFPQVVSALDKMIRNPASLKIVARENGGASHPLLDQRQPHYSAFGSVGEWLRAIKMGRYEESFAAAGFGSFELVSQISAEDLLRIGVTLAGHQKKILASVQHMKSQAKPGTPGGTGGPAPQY
D1 allo mod = allosteric modulators of human D1 dopamine receptor. B-score at 10 µM. AID 641. P21728. HEK293 D1, CRE-luciferase, dopamine EC30 potentiation; actives deviate in either direction. actives 5.9% (n = 58,000);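 active = luminescence count or its row- and column-corrected plate score outside the 99.7% band of the plate's sample wells, on either side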
D1 PAM confirm = D1 receptor (human) allosteric modulation, confirmed; HEK293 D1 CRE-luciferase, dopamine EC30 potentiation; active compounds read high; luminescence at 10 µM; actives 88% (n = 2,200); shares compounds with D1 allo mod; AID 642;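 active = luminescence in either of two replicates above the same-plate mean plus 3 SD of the low-dose dopamine control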
D1 ag no DA = D1 (human) signaling in absence of dopamine | shares compounds with D1 allo mod | HEK293 D1 CRE-luciferase, luminescence, no dopamine; active compounds read high | luminescence at 10 µM | actives 0.8% (n = 1,900); in the data active = luminescence above about 3900
Isoprot counter = counter-screen for D1 modulators: isoproterenol response in HEK293 cells | shares compounds with D1 allo mod | HEK293 D1 CRE-luciferase, isoproterenol EC30 counter-screen | calls only at 10 µM | actives 63% (n = 2,200) | AID 647;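 active = luminescence in either replicate above plate mean of wells with a partly effective reference agonist dose plus 3 SD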;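 note: isoproterenol raises cAMP through native beta-adrenoceptor Gs so signal bypasses D1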
A number is an active result; . = inactive; / = no result given; + = active, no number. Many of the other results were omitted from the sample, so hits are more common in it than they were.

SMILES | hDAT+cocaine | EphB4 antag | D1 allo mod | D1 PAM confirm | D1 ag no DA | Isoprot counter
O=C(c1cnc2n(c1=O)CCS2)N1CCN(c2ccc([N+](=O)[O-])cc2)CC1 | . | . | / | / | / | /
Cc1ccc(C(=O)Nc2ccc3c(c2)CCC3)o1 | . | / | . | / | / | /
c1ccc2c(c1)nnn2Cc1nnc2sc(-c3ccncc3)nn12 | . | . | . | / | / | /
CCO[C@@H]1OC(C(=O)Nc2ccccc2)=C[C@H](c2csc3ccccc23)[C@H]1CCCO | . | / | / | / | / | /
Nc1ncnc2nc(SCCN3CCCCC3)[nH]c12 | / | . | . | / | / | /
CCOC(=O)N1CCC(NC(=O)c2cc3c(-c4ccccc4F)nn(C)c3s2)CC1 | . | . | . | / | / | /
CCC(=O)Nc1ccc(NC(=O)c2ccccn2)cn1 | . | / | . | / | / | /
Cc1cc(-c2nnc3n2CCCCC3)c(C)n1-c1ccccc1 | . | . | . | / | / | /
CCSc1nnc(-c2cccnc2)n1-c1ccc(Cl)c(C)c1 | . | . | / | / | / | /
O=c1c2ccccc2nc(SCc2cccc(F)c2)n1Cc1ccco1 | . | . | 5.2 | 10716 | . | .
O=C(CCCn1c(=O)c2ccccc2n(Cc2ccccc2)c1=O)NCc1ccco1 | . | . | 2.99 | 8576 | . | +
O=C(CN(c1ccc(F)cc1)S(=O)(=O)c1ccc2c(c1)OCCO2)Nc1ccccc1 | . | . | / | / | / | /
CCn1cc(C(=O)OCC(=O)NCc2ccc3c(c2)OCO3)c(=O)c2ccc(C)nc21 | . | . | 2.7 | 8368 | . | +
CCOC(=O)N1CCC(N2Cc3cccc(C(=O)NCc4ccc(OC)cc4)c3C2=O)CC1 | / | / | . | / | / | /
CCN(CC#CCC1(O)c2ccccc2-c2ccccc21)C(C)C | . | . | / | / | / | /
COc1cc2c(cc1OC)-c1cc(NCc3ccccn3)nc(=O)n1CC2 | . | . | 5.2 | 10588 | . | +
O=C(NCCCO)NC12CC3CC(CC(C3)C1)C2 | . | . | / | / | / | /
C=CCOC(=O)C1=C[C@@H](C2CCCCC2)C[C@@H](OCc2ccc(CO)cc2)O1 | . | / | / | / | / | /
CCOC(=O)c1cc2sccc2n1CC(=O)c1ccc2c(c1)OCCO2 | . | . | . | / | / | /
C=CCn1c(N)cc(=O)nc1SCC(=O)NC(C)c1ccccc1 (stereo unspecified) | . | . | . | / | / | /
CCN1C(=O)N[C@@H](c2ccccc2)[C@@H](C(=O)OC)[C@H]1C | . | / | / | / | / | /
COCCNC(=O)c1cc(-c2ccc(OC)c(OC)c2)on1 | . | . | 15 | 15388 | . | +
Nc1nc(OCC(F)(F)F)cc(Oc2ccccc2F)n1 | . | . | 8.7 | 14824 | . | +
CN(C)c1nc(C#N)nc(N2CCOCC2)n1 | . | . | / | / | / | /
N#Cc1c(C(F)(F)F)cc(-c2ccccc2)nc1SCC(=O)Nc1sc2c(c1C#N)CCC2 | . | . | / | / | / | /
SMILES | hDAT+cocaine | EphB4 antag | D1 allo mod | D1 PAM confirm | D1 ag no DA | Isoprot counter
Cn1c(NCc2ccccc2)nc2c1c(=O)n(Cc1ccc(Br)cc1)c(=O)n2C | . | . | / | / | / | /
CCCCCC/C(=N/O)c1ccccn1 | . | . | . | / | / | /
CCOCC(=O)Nc1nnc(Cc2ccc(OC)c(OC)c2)s1 | . | . | 7.8 | 12160 | / | +
COc1cccc(CNc2nc3nc(C)c(Cl)c(C)n3n2)c1 | . | . | . | / | / | /
CC(=O)N1CCC(=NNS(=O)(=O)c2cccc([N+](=O)[O-])c2)CC1 | . | . | / | / | / | /
Clc1ccc(-n2nnnc2-c2ccccc2)cc1Cl | . | / | 13.3 | 19112 | . | +
CCN1CCN(C(c2cccs2)C(C)NC(=O)CC(C)C)CC1 (stereo unspecified) | . | . | 4.7 | . | . | .
COc1ccc(OC)c(NC(=O)Cc2coc3ccc4ccccc4c23)c1 | . | . | / | / | / | /
C=CCn1c(CNc2ccccc2)nnc1SCC(=O)N/N=C/c1ccccc1O | . | . | / | / | / | /
Cc1nc(N2CCC(C(N)=O)CC2)c2nnn(Cc3ccccc3)c2n1 | . | / | 3.2 | 6740 | . | .
COC(=O)C1=C(C(=O)OC)[C@@H]2N(C)c3ccc(OC)cc3[C@@]23C[C@@H](C(=O)OC)N(S(=O)(=O)c2ccc(OC)cc2)C3=N1 | . | / | / | / | / | /
CCn1c2ccccc2c2nc3cc(S(=O)(=O)N4CCOCC4)ccc3nc21 | / | . | 6.5 | 15708 | . | +
CC(C)n1c(SCC(=O)Nc2ccc3c(c2)OCO3)nc2c1c(=O)n(C)c(=O)n2C | . | . | 9.1 | 7904 | . | +
COc1cccc(C2=CC(c3ccc(OC)c(OC)c3OC)n3nnnc3N2)c1 (stereo unspecified) | . | / | 19 | 12516 | / | +
c1ccc(Cc2nnc3sc(-c4ccc5c(c4)OCCO5)nn23)cc1 | . | . | 6.9 | 12856 | . | +
CSc1nc(N2CCOCC2)c2c(c1C#N)CC(C)(C)OC2 | . | . | / | / | / | /
N#Cc1nc(-c2ccc(F)cc2)oc1NCc1cccc2c1OCO2 | . | / | . | / | / | /
CCN(CC)C(=S)Sc1c(-c2ccccc2)c2cc(Cl)ccc2[nH]c1=O | . | . | / | / | / | /
CCCCCC(=O)Nc1cccc(C2=NOC3(C2)C[C@@H](C(N)=O)N(C(=O)C2(C)CC2)C3)c1 (stereo partly specified) | . | / | / | / | / | /
COc1ccc(-c2csc(NC(C)c3nc4cc(C(F)(F)F)ccc4n3CCOCCO)n2)cc1 (stereo unspecified) | . | / | / | / | / | /
O=C(NCC1c2ccccc2CCN1C(=O)CN1C(=O)c2ccccc2C1=O)C1CCCCC1 (stereo unspecified) | . | . | / | / | / | /
O=c1c2cc(Cl)ccc2[nH]c(=S)n1Cc1ccco1 | . | . | 2.83 | 9744 | . | .
COc1cccc(-c2cc(C(F)(F)F)nc(N3CCN(c4ccccc4)CC3)n2)c1 | . | . | / | / | / | /
COc1cc2c(cc1NC(=O)CSc1nc3ccccc3[nH]1)oc1ccccc12 | / | . | / | / | / | /
COc1cc2c(cc1OC)-c1cc(NC3CCCCCCC3)nc(=O)n1CC2 | . | . | 7.6 | 20716 | . | +
SMILES | hDAT+cocaine | EphB4 antag | D1 allo mod | D1 PAM confirm | D1 ag no DA | Isoprot counter
CCOc1ccc2nc(NC(=O)CSc3nc4c(c(=O)n(C)c(=O)n4C)n3C(C)C)sc2c1 | / | / | 4 | 10912 | . | +
c1ccc(Cc2nnc3sc(-c4cccnc4)nn23)cc1 | . | . | . | / | / | /
COc1ccc(C2CC(C(F)(F)F)n3nc(C(=O)N(C)Cc4cn(C)nc4C)c(Cl)c3N2)cc1 (stereo unspecified) | . | . | . | / | / | /
CCCC(=O)C1=C(O)C(C(=O)OC)C(C)(C)CC1=Nc1ccccc1 (stereo unspecified) | . | . | . | / | / | /
Clc1ccccc1-c1nnc2sc(-c3cccs3)nn12 | . | / | 10.7 | 14324 | . | +
CCN(CC)c1ccc2cc(-c3nc4ccccc4n3C)c(=O)oc2c1 | . | . | . | / | / | /
Cc1nc2c(Br)cc(Br)cc2cc1O | . | . | / | / | / | /
CCCCCCN(C(=O)CCCCCN1C(=O)NC(c2ccccc2)C(C(=O)OCc2ccccc2)=C1C)C(C(=O)NCCCC)c1ccc(OCC(=O)OC)c(C(=O)OC)c1 (stereo unspecified) | . | / | / | / | / | /
N#Cc1c(SCC(N)=O)nsc1SCc1ccccc1Cl | . | . | 5.6 | 5884 | / | +
COc1ccc(C(=O)CSc2cc(C)nc3nc(C)nn23)cc1OC | . | / | 5.1 | 9832 | / | +
Cc1ccc2nsnc2c1S(=O)(=O)NCc1cccnc1 | . | . | . | / | / | /
c1ccc(Cc2nnc3sc(-c4cccs4)nn23)cc1 | . | . | 11 | 20672 | . | +
CN1CCN(C(=O)c2cc(-c3ccccc3)on2)CC1 | . | . | . | / | / | /
Cc1nc(-c2ccccc2)sc1-c1nc(-c2cccnc2)ncc1S(=O)(=O)c1ccccc1 | . | . | / | / | / | /
